# Giardia FBPA inh: Giardia lamblia aldolase inhibition. A8B2U2. purified Giardia FBPA. Potency, µM (titrated, usually from 59.6 µM), inactives show top-dose activity, negative = inhibition, most hits filed as inhibitors. 0.71% of 290,000 active; note: potency is the fitted concentration of half-maximal effect; % is set by controls: 0 for no effect and ±100 for the full control effect; nearly all actives have a fitted effect of over 55% in size
# Target sequence (A8B2U2 whole entry, looked up): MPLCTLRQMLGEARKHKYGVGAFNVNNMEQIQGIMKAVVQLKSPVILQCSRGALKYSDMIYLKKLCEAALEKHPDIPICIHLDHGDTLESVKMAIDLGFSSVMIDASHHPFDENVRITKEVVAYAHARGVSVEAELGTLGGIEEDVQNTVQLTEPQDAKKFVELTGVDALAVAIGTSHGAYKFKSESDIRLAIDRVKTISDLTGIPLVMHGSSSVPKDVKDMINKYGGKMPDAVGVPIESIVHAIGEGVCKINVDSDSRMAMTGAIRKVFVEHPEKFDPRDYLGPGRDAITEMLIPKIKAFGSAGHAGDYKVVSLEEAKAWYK
#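 Giardia FBPA (40 nM reagent) was preincubated 10 min at RT with compound (up to 57.5 uM final), then substrate plus GAPDH/TPI/NAD/arsenate coupling system with diaphorase/resazurin was added; resorufin fluorescence (525/598 nm) was read after 20 min.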
# CHX counter: counter-screen hit for Shiga toxin inhibitors, cycloheximide. cell reporter, cycloheximide protein synthesis inhibition counterscreen. max response, %. 12% of 300,000 active. AID 2314; in the data active = max response mostly above about 13%, no sharp cut-off; inactive = mostly below about 14%; note: read at 38.3 µM for the half of the compounds with a filed dose; 0% is about no effect
# LmPK inhibitor: inhibitors of Leishmania mexicana pyruvate kinase | purified LmPK, Kinase-Glo ATP luminescence, 1 h | Potency, µM (top dose mostly 57.5 µM), inactives show top-dose activity change, negative = inhibition, actives largely listed as inhibitors | 0.37% of 290,000 active; note: potency is the fitted concentration of half-maximal effect; % is set by controls: 0 for no effect and ±100 for the full control effect
#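 Purified LmPK (0.1 nM) converted ADP (0.1 mM) to ATP with PEP (0.5 mM) in imidazole buffer pH 7.2 with KCl and MgCl2, 1 h at room temperature. ATP was read by Kinase-Glo luminescence; data normalized to uninhibited and no-enzyme controls.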
# TbPYK inhibitor: blocks Trypanosoma brucei pyruvate kinase; Q57TT1; TbPYK enzyme, Kinase-Glo Plus ATP luminescence, 45 min; Potency, µM (doses to about 76.8 µM), inactives show at the top dose activity, negative = inhibition, hits mostly inhibitors; 0.12% of 410,000 active; AID 624173; note: potency is the fitted concentration of half-maximal effect; % is set by controls: 0 for no effect and ±100 for the full control effect; nearly all actives have a fitted effect of over 50% in size
#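 ADP (130 uM final) triggers the TbPYK reaction after compound addition; incubation is 45 min at room temperature. Kinase-Glo Plus is then added and luminescence imaged. Normalized data are fitted to concentration-effect curves.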
# Shiga inhibitor: inhibitors of Shiga toxin in Vero cells; inhibition, % at 38.7 µM; Vero cells, Shiga toxin protein synthesis inhibition reporter; 9.2% of 290,000 active; in the data active = inhibition mostly above about 28%, no sharp cut-off; inactive = mostly below about 43%; note: 0% is about no effect
# Sm TGR inh: inhibitors of Schistosoma mansoni thioredoxin glutathione reductase. Q962Y6. purified TGR, DTNB reduction, TNB absorbance 405 nm. Potency, µM (highest dose often 114 µM), inactives show at the top dose activity change, negative = inhibition, actives largely listed as inhibitors. 3% of 360,000 active; note: potency is the fitted concentration of half-maximal effect; % is set by controls: 0 for no effect and ±100 for the full control effect; nearly all actives have a fitted effect of over 60% in size
#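 TGR 20 nM + NADPH 100 uM (dispensed conc.), cpd preinc 15 min RT; start with NADPH (500 uM addition) then DTNB (15 mM addition). Kinetic TNB absorbance, 405 nm filter. Four-parameter Hill fit across titration.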
# An asterisk follows results filed as active; u = inconclusive; x = no result shown; + = active, no number; [ ] = remark or other dose. Shown is part of a subset that was picked to be rich in hits. Unless noted, calls come from the whole dose curve; as a rule, active = well fitted curve in the direction sought with a large enough effect; inconclusive = small, poorly fitted or top-dose-only effect, or another doubt; inactive = no such curve, though single readings can be large; an effect the other way counts as inactive or inconclusive.
SMILES,Giardia FBPA inh,CHX counter,LmPK inhibitor,TbPYK inhibitor,Shiga inhibitor,Sm TGR inh
COc1cccc(NC(=O)c2cc(-c3ccc(C)o3)nc3ccccc23)c1,7.8%,7.1,-9.9%,-21.0%,14.9,35.5µM*
Cc1ccc(CNC(=O)CS(=O)(=O)Cc2nc(-c3ccccc3C)oc2C)cc1,x,x,x,-0.6%,x,1.8%
Cc1ccc(Cl)cc1N1CCN(c2nc3ccc(C(=O)c4ccccc4)cc3n3cnnc23)CC1,x,x,x,4.7%[15.4 µM],x,7.3%
O=[N+]([O-])c1cc([As](=O)(O)O)ccc1O,-25.6%,x,x,3.8%,x,31.6µM*
Cc1cccc(CSc2cn(CC(=O)N3CCOCC3)c3ccccc23)c1,-19.0%,42.5*,-27.3%,-1.5%,63.7*,9.6%
Cc1cc(C(=O)NNc2c(Cl)cccc2Cl)no1,-7.8%,6.4,6.0%,0.5%,-9.6,-3.1%
COc1nccnc1NS(=O)(=O)c1ccc(N/C=C2\CCCCC2=O)cc1,-1.3%,-1.2,9.8%,-12.2%,-3.5,-27.0%
CCC(CCC(=O)Nc1cccc([N+](=O)[O-])c1)C(=O)O (stereo not given),3.4%,-2.0,-0.3%,-12.6%,-14.4,11.4%
CCOC(=O)c1cnc(SCCN2CCOCC2)nc1N,4.5%,18.3*,-0.4%,-0.7%,33.9,1.6%
CCc1ccc2occ(CC(=O)Nc3ccccc3C(F)(F)F)c2c1,x,x,x,-8.7%,x,0.4%
Cc1ccccc1NC(=O)CN(c1ccc(Cl)cc1Cl)S(=O)(=O)c1ccccc1,x,x,x,2.0%,x,4.3%
O=C(Nc1ccc(-c2noc(COc3ccccc3Cl)n2)cc1)c1ccco1,1.0%,41.5*,-19.8%,-9.1%,+,-4.4%
COc1cccc(-n2c(=O)c3c(C)c(C)sc3n(CC(=O)Nc3ccccc3OC)c2=O)c1,x,x,x,1.1%,x,13.1%
O=C(Nc1ccc2c(c1)OCO2)C1CCCN1C(=O)Nc1cccc(F)c1 (stereo not given),10.2%,14.9,3.7%,0.7%,15.0,0.6%
O=C(CSc1ncn(-c2ccccc2)n1)Nc1ccc(Br)cn1,-2.6%,3.0,5.1%,x,-2.6,-15.0%
O=C(COC(=O)c1ccccc1Nc1ccc(SC(F)F)cc1)NCc1ccco1,0.7%,33.2*,2.2%,-4.3%,62.7*,36.5%
COc1ccc(/C=N/Nc2cc(C)nc(N3CCOCC3)n2)cc1OC,-1.0%,10.2,0.3%,-5.4%,40.1,-9.3%
Clc1cccc(CN2CCSCC2)c1,u,-2.9,-3.1%,3.1%,x,1.1%
CN(C(=O)Nc1cnc2ccccc2c1)c1ccccc1,-1.2%,33.8*,-0.4%,-0.1%,28.4*,x
CNNCc1ccc(C(=O)NC(C)C)cc1,-10.1%[21.7 µM],x,x,-10.5%,x,x
COc1cccc(C(=O)n2c(SC)nc3cc4c(cc32)OCCO4)c1,-4.2%,17.1*,-9.4%,1.6%,40.4,9.9%
C/C(=N/NC(=O)c1ccco1)c1cccc(NC(=O)c2ccc(C)s2)c1,-18.7%,55.6*,-0.3%,-4.2%,68.2*,-4.9%
CCCS(=O)(=O)NCCc1cc2ccc(C)cc2[nH]c1=O,-3.2%,12.4*,1.9%,1.3%,27.9*,-0.4%
COc1ccc(/C=N/Nc2ccccn2)cc1O,0.0%,45.8*,u,1.2%,69.7*,5.6%
CC(=O)Nc1cccc(-c2csc(Nc3cc(C)ccn3)n2)c1,-11.3%,41.4*,3.8%,2.8%,126.6*,-3.6%
CCn1cc(C2=NC(CCSC)CO2)c2ccccc21 (stereo not given),1.8%,18.0*,7.6%,1.2%,42.9,-11.7%
COC(=O)c1sccc1NC(=O)C1C2C=CC(C2)C1C(=O)O (stereo not given),4.3%,-6.4,2.9%,4.7%,-2.2,-2.4%
CCc1ccc(NC(=O)CCc2c(C)nn(-c3ccc(N4CCCCC4)nn3)c2C)cc1,5.3%,49.1*,10.2%,0.0%,80.8*,-13.2%
